Assay results from PubChem BioAssay.
Active and inactive are the calls of the source. Unless noted, no rule for the calls is given here.

Legend:
[1] = HepG2 liver cancer cell viability effects, profiling panel, resazurin fluorescence, 24 h, PK04 Diversity Set (AID 1172); details: higher = more signal
[2] = basal S. cerevisiae growth modulation, no modifier, primary screen, OD600, strain BY4716, 24 h, basal condition (AID 1173); details: OD600, 24 h, higher = more signal, called active from +8 up or from −8 down
[3] = MM1S myeloma cell viability, profiling panel, resazurin fluorescence, basal, 24 h, PK04 Diversity Set (AID 1174); details: higher = more signal, called active from +8 up or from −8 down;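 also: MM1S multiple myeloma cell line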
[4] = target: Dihydroorotate dehydrogenase (quinone), mitochondrial (Plasmodium falciparum (isolate 3D7)) (UniProt Q08210); assay: PfDHODH enzyme inhibitors, primary screen, biochemical, C-terminal His tag, absorbance 600 nm (AID 1175); details: DCIP absorbance 600 nm, higher = more signal, called active from +8 up or from −8 down;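 also: recombinant parasite enzyme with a five histidine tag at its C terminus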
[5] = P. aeruginosa biofilm formation inhibitors, primary screen, strain PAO1, LB-PBS medium, absorbance 600 nm (AID 1176); details: P. aeruginosa PAO1 growth/biofilm, A600, 12 h; higher = more signal
[6] = S. cerevisiae RM11-1a growth modifiers, primary screen, strain RM11-1a, OD600, basal, 24 h (AID 1177); details: OD600, 24 h, higher = more signal, called active from +8 up or from −8 down;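 also: cultures grown under basal conditions with no added stressor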
[7] = E. coli acrAB mutant growth effects, primary screen, E. coli filamentation inducers, strain DRC39, OD650, 24 h (AID 1178); details: higher = more signal, called active from +8 up or from −8 down;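 also: growth measured as culture turbidity by optical density at 650 nm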
[8] = E. coli acrAB mutant growth effects, primary screen, E. coli filamentation inducers, strain DRC39, OD650, 48 h (AID 1179);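 also: screen aims at cell division blockers that make cells filament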; details: E. coli DRC39 delta-acrAB growth, higher = more signal, called active from +8 up or from −8 down
[9] = RPMI8226 myeloma cell viability, profiling panel, resazurin fluorescence, basal, 24 h, PK04 Diversity Set (AID 1180); details: higher = more signal;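 also: RPMI8826 multiple myeloma cell line at 5000 cells per well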
[10] = target: E3 ubiquitin-protein ligase XIAP (Homo sapiens) (UniProt P98170); assay: XIAP binders, primary screen, biophysical, small-molecule microarray, fluorescence 635 nm (AID 1181); details: small-molecule microarray binding, higher = more signal;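 also: score merges 667 nm emission and signal to noise over triplicate slides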
[11] = test system: XIP peptide (Xip251-270) binding; assay: small-molecule binders of XIP peptide, primary screen, biochemical, small-molecule microarray, fluorescence 635/667 nm, 0.1 µg/mL protein (AID 1182); details: fluorescent protein binding, 635 nm, higher = more signal, called active from +8 up or from −8 down
[12] = test system: XIP peptide (Xip251-270); assay: small-molecule binders of XIP peptide, primary screen, biochemical, small-molecule microarray, fluorescence 635/667 nm, 0.5 µg/mL protein (AID 1183); details: small-molecule microarray binding, fluorescence 635 nm; higher = more signal
[13] = Plasmodium falciparum growth inhibition, primary screen, strain 3D7, DAPI fluorescence, 100 nL (AID 1184);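 also: parasites grown inside human red blood cells in medium with human serum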; details: P. falciparum 3D7 growth, 3 d, higher = more signal
[14] = target: Homeobox protein Hox-A13 (Mus musculus) (UniProt Q62424); assay: inhibitors of HoxA13-DNA binding, primary screen, biochemical, fluorescence polarization, labeled oligonucleotide (AID 1185); details: 15 min, higher = more signal, called active from +8 up or from −8 down
[15] = inhibitors of hydroxyurea-induced Chk1 phosphorylation, primary screen, imaging, HeLa, phospho-Chk1 antibody, percent positive cells (AID 1186); details: hydroxyurea-induced phospho-Chk1 immunofluorescence imaging, higher = more signal
[16] = inhibitors of hydroxyurea-induced Chk1 phosphorylation, primary screen, imaging, HeLa, phospho-Chk1 nuclear intensity (AID 1187); details: hydroxyurea-induced phospho-Chk1 immunofluorescence imaging, higher = more signal

Homeobox protein Hox-A13 (Mus musculus), sequence (Q62424 whole entry, looked up): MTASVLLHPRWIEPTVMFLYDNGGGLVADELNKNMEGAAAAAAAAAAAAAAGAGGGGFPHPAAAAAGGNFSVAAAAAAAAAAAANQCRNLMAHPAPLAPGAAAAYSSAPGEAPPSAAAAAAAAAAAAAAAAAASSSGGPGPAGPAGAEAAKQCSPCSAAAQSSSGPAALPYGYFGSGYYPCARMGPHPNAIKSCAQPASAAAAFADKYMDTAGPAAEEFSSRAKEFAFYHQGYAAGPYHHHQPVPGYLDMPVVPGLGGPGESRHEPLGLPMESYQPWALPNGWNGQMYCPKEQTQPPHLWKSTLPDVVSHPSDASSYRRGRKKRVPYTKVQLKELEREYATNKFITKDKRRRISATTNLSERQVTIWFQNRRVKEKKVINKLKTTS
E3 ubiquitin-protein ligase XIAP (Homo sapiens), sequence (P98170 whole entry, looked up): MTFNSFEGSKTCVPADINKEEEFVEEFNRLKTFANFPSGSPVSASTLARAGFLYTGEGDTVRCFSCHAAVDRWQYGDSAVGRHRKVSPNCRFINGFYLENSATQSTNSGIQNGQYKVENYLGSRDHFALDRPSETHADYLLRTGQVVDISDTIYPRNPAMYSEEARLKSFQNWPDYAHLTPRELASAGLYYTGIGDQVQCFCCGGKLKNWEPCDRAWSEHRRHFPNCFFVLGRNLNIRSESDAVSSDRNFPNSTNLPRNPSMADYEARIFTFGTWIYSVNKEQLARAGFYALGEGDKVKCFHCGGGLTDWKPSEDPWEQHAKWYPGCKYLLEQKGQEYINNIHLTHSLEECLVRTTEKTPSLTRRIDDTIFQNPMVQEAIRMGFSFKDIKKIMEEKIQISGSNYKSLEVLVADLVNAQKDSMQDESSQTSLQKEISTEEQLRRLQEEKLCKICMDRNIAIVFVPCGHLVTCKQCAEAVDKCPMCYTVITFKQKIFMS
Dihydroorotate dehydrogenase (quinone), mitochondrial (Plasmodium falciparum (isolate 3D7)), sequence (Q08210 whole entry, looked up): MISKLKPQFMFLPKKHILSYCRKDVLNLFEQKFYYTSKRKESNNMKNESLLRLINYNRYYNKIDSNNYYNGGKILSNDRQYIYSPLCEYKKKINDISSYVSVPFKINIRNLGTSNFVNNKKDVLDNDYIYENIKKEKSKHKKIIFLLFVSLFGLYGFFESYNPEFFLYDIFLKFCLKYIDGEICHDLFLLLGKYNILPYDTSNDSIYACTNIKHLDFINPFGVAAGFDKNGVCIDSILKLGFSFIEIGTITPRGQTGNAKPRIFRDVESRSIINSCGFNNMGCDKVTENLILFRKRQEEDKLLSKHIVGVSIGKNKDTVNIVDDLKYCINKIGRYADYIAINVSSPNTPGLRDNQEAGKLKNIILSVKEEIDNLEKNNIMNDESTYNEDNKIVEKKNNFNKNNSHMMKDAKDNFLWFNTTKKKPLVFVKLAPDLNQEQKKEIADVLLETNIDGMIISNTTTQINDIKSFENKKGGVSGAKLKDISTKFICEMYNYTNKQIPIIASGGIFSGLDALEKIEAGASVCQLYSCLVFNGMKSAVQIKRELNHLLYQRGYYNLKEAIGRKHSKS

SMILES	z-score [1]	z-score [2]	z-score [3]	composite z-score [4]	z-score [5]	z-score [6]	z-score [7]	z-score [8]	z-score [9]	composite z-score [10]	composite z-score [11]	composite z-score [12]	z-score [13]	z-score [14]	z-score [15]	z-score [16]
CC(C)C(O)C1C=CC2C(=O)NC(=O)C2N1Nc1ccc(Cl)cc1Cl (centres undefined)	-1.29	-9.69 (active)	-1.59 (inactive)	0.0813 (inactive)	0.751 (inactive)	1.05 (inactive)	-0.456 (inactive)	-0.527 (inactive)	-1.93	-0.02	0.471 (inactive)	-0.615	0.0359	-3.95 (inactive)	0.998 (inactive)	0.237 (inactive)
CCOC(=O)C[C@H]1[C@H](OC(=O)c2ccc(C(=O)c3ccccc3)cc2)[C@@H](NC(=O)c2ccccc2)c2cc(OCCCO)ccc2N1C(=O)Cc1ccc(OC)cc1	0.844	0.0931 (inactive)	0.399 (inactive)	0.107 (inactive)	0.62 (inactive)	0.17 (inactive)	0.722 (inactive)	0.419 (inactive)	0.702	-0.102	-0.0614 (inactive)	0.511	0.4	-1.99 (inactive)	0.119 (inactive)	0.134 (inactive)
Cc1ccc([C@@H]2C[C@@H](Sc3ccccc3)[C@H](C(=O)O)CN2S(=O)(=O)c2ccc(C)cc2)cc1	0.391	-1.58 (inactive)	-1.48 (inactive)	-0.351 (inactive)	0.657 (inactive)	0.455 (inactive)	-0.634 (inactive)	-0.518 (inactive)	-0.738	0.312	0.571 (inactive)	0.8	-0.706	-7.26 (inactive)	0.57 (inactive)	0.498 (inactive)
CC(C)[Si](C#Cc1ccc(Oc2ccccc2)cc1)(O[Si](C#Cc1ccc(Oc2ccccc2)cc1)(C(C)C)C(C)C)C(C)C	0.0013	1.95 (inactive)	0.698 (inactive)	0.936 (inactive)	-0.133 (inactive)	1.88 (inactive)	0.879 (inactive)	0.3 (inactive)	0.603	-0.0009	0.467 (inactive)	-0.0968	-1.37	-2.37 (inactive)	-1.01 (inactive)	-0.556 (inactive)
O=C(CS)NCCCCCCNC(=O)[C@@H]1C[C@@H]2C(=O)NCC(=O)N2[C@@H]1c1cccc(OCCO)c1	-0.3	-0.419 (inactive)	-0.217 (inactive)	-0.216 (inactive)	0.351 (inactive)	0.752 (inactive)	0.713 (inactive)	1.16 (inactive)	-0.252	0.0346	0.67 (inactive)	0.579	0.132	-2.98 (inactive)	0.376 (inactive)	0.376 (inactive)
CN(C)CCCCCCNC(=O)[C@H]1C[C@H]2C(=O)N3CCC[C@H]3C(=O)N2[C@H]1c1ccc(O)cc1	-0.564	-0.444 (inactive)	0.472 (inactive)	-1.76 (inactive)	1.44 (inactive)	-0.327 (inactive)	0.113 (inactive)	-0.523 (inactive)	-0.0213	0.23	1.75 (inactive)	0.926	-1.15	-0.246 (inactive)	-0.0982 (inactive)	0.307 (inactive)
Cc1ccc(S[C@]2(C(=O)NCCCN(C)C)CC(=O)N(Cc3cc(C(F)(F)F)cc(C(F)(F)F)c3)[C@@H]2c2ccc(CO)cc2I)cc1	-0.274	-4.35 (inactive)	-3.04 (inactive)	-0.0868 (inactive)	0.323 (inactive)	-0.514 (inactive)	0.392 (inactive)	0.786 (inactive)	-2.62	-0.0795	-0.773 (inactive)	-0.878	0.227	-3.31 (inactive)	0.522 (inactive)	0.201 (inactive)
C=C[C@H](C)[C@@H](OC(=O)Nc1ccc(OC)cc1)c1ccc(O)c2ccccc12	-1.31	-18.2 (active)	-4.56 (inactive)	-2.51 (inactive)	0.802 (inactive)	-21.8 (active)	1.42 (inactive)	0.525 (inactive)	-2.9	-0.196	0.863 (inactive)	0.251	0.0221	-4.35 (inactive)	-0.025 (inactive)	0.099 (inactive)
C=CCOC(=O)[C@H]1[C@@H]2C(=O)O[C@@H](c3ccccc3)[C@@H](c3ccccc3)N2[C@@H](c2ccc(OCCOC(=O)[C@H]3C[C@H]4C(=O)N[C@@H](CCCCNC(C)=O)C(=O)N4[C@H]3c3cccc(OCCO)c3)cc2)[C@]12C(=O)Nc1ccccc12	0.514	0.922 (inactive)	0.618 (inactive)	0.592 (inactive)	3.14 (inactive)	1.29 (inactive)	0.561 (inactive)	-0.581 (inactive)	0.491	-0.0338	0.899 (inactive)	0.528	-1.69	-1.77 (inactive)	-0.843 (inactive)	-0.373 (inactive)
